The results in this text go back to PubChem BioAssay (EPA / NIEHS).

Active and inactive are the calls of the source. Rule for the calls: active = hit-call score of the fitted dose curve at least 0.9, where 1 is the maximum; inactive = score below 0.9.

Read-out in this test: growth arrest and DNA damage 45 (GADD45B), GADD45B (gene 4616)
Kind of test: LTEA_HepaRG_GADD45B: Life Technologies and Expression Analysis (LTEA) Assay for growth arrest and DNA damage 45 (GADD45B) using HepaRG (AID 2283461). Particulars: mRNA level, 48 h; actives raise or lower the signal. As for the experimental part: LTEA_HepaRG is a cell based, multiplexed-readout assay that uses HepaRG, a human liver cell line, with measurements taken at 48 hours after chemical dosing on a 96-well plate.LTEA_HepaRG_GADD45B is one of 102 assay component(s) measured in the LTEA HepaRG cell culture assay. It is a marker of Cell proliferation, survival, death.Data from the assay component LTEA_HepaRG_GADD45B was analyzed into 1 endpoint. This assay endpoint, LTEA_HepaRG_GADD45B, was analyzed with bidirectional fitting relative to DMSO as the negative control and baseline of activity. Using a type of inducible reporter, measures of mRNA induction for gain or loss-of-signal activity can be used to understand regulation of transcription factor activity. To generalize the intended target to other relatable targets, this assay endpoint is annotated to the mutagenicity response intended target family, where the subfamily is Cell proliferation, survival, death.
A total of 1060 chemcials from the ToxCast library were tested in eight-point concentration-response experiments. Cell culture and cytotoxicity assays were conducted at Thermo Fisher Scientific's Custom Services facility (Madison, WI). A single lot of human HepaRG cells (Thermo Fisher Scientific, Frederick, MD) was used for the cell culture experiments. 96-well format collagen type I coated plates of human HepaRG cells were prepared using established methods. Briefly, cryopreserved HepaRG cells were thawed, plated at a density of approximately 100,000 cells/well in HepaRG Thaw, Plate, and General Purpose media (HPRG770, Thermo Fisher Scientific), and incubated for 48 hours. 0.5% DMSO was selected as vehicle control to balance the requisite need of DMSO in HepaRG cultures to maintain differentiation (for example, baseline metabolism, proportions of hepatocytes vs. cholangiocytes), while enabling further hepatic receptor pathway activation (for example, PXR and CAR) in response to chemical exposure. 48 hours after plating, the culture medium was replaced with HepaRG Serum-Free Incudtion Media. Cells were exposed to each test chemical in duplicate and maintained in CO2 incubators for another 48 hours. Chemical plates were thawed to room temperature and 200x concentrations of treatment groups were prepared. 8-point conentration-reponse curves were made with the highest exposure at 100 uM, followed by half-log dilutions, all in 0.5% DMSO. Each test plate contained variouse controls, induction positive controls (1mM phenobarbital), cytotoxicity positive controls ([…] aflatoxin B1), vehicle controls (0.5% DMSO), and total lysis controls (0.5% DMSO). Cell morphology images were taken using an Essen IncuCyte FLR automated microscope, with six 96-well plates imaged in about 24 minutes. Images were captured and exported and JPEG files. Spent culture media was transfered to black-well plates for the LDH assay, and remaining media was sorted at -80 C for later use. Cells were treated with RLT buffer and frozen until shipped for gene expression analysis. Total RNA was isolated from the cell suspension in 75 uL of Buffer RLT (Qiagen, Germantown, MD 20874) by Quintiles/Expression Analysis (Durham, NC) using a custom isolation procedure. Total RNA from each plate well was transferred to a preamplification plate. Fluidigm's 96.96 Dynamic ArrayTM (Fluidigm, Amsterdam, the Netherlands) technology was used for gene expression analyses by quantitative reverse transcription polymerase chain reaction (qRT-PCR, performed by Quintiles/Expression Analysis, Durham, NC)89. Standard TaqManTM Assays (Applied Biosystems/ThermoFisher Scientific, Foster City, CA) were used to assess the expression of 93 genes selected based on their selectivity and sensitivity to important hepatic receptors known to be modulated by environmental chemicals; importance in human hepatocyte functionality; and hepatotoxicity. […]
Consider `CCCCOC(=O)c1ccccc1C(=O)OCc1ccccc1`, for which the compound was called inactive.

On to `C[N+](C)(C)CC1CO1` (stereo not given), for which the call was inactive.

As to `c1ccc(NNc2ccccc2)cc1`, the AC50 is 50 µM (active).

For `CO[C@@H]1[C@H](OC(=O)NC(=O)CCl)CC[C@]2(CO2)[C@H]1[C@@]1(C)O[C@@H]1CC=C(C)C`, the call was inactive.

For `CCC12COCN1COC2`, the compound was called inactive.

For the compound `O=C(Nc1ccccc1)c1ccccc1I`, the AC50 is 17.1 µM (active).

For `Nc1ccc([N+](=O)[O-])cc1`, the result was inactive.

In the case of `CC(O)CCO` (stereo not given), the outcome was inactive.

On to `O=P(OCCCl)(OCCCl)OCCCl`, for which the outcome was inactive.

In the case of `C1=Cc2cccc3cccc1c23`, the call was inactive.

For the compound `CCC[CH2][Sn]([Cl])([CH2]CCC)[CH2]CCC`, the outcome was inactive.

For the compound `CCCCCOC(=O)c1ccccc1C(=O)OCCCCC`, the result was inactive.

In the case of `CC(C)(OOC(C)(C)c1ccccc1)c1ccccc1`, the AC50 is 50 µM (active).

Regarding `N#CC(Br)(Br)C(N)=O`, the compound was called inactive.

With `O=C(Oc1ccc(Br)cc1)N1CCN2CCC1CC2`, the result was inactive.

With `OCCCBr`, the outcome was inactive.

In the case of `CCNS(=O)(=O)C(F)(F)C(F)(F)C(F)(F)C(F)(F)C(F)(F)C(F)(F)C(F)(F)C(F)(F)F`, the outcome was inactive.

As to `Cc1cccc(N)c1N`, the AC50 was 64 µM (active).

For the compound `ClCCOCCCl`, the result was inactive.

For the compound `CC(C)(C)C(O)(CCc1ccc(Cl)cc1)Cn1cncn1` (stereo not given), the call was inactive.

As to `c1ccc(N=Nc2ccccc2)cc1`, the result was inactive.

Consider `CC(C)N(Cc1ccccc1)C(=O)C(C)(C)C`, for which the result was inactive.

Turning to `c1ccc2c(c1)-c1cccc3cccc-2c13`, the result was inactive.

Consider `CN(C)C(=O)Nc1ccc(Cl)cc1`, for which the call was inactive.

As to `CCCCC(CC)COC(=O)c1ccc(C(=O)OCC(CC)CCCC)c(C(=O)OCC(CC)CCCC)c1` (stereo not given), the compound was called inactive.

As for `CCCSC(=O)N(CCC)CCC`, the call was inactive.

For the compound `Nc1ccc(Cl)cc1N`, the AC50 is 13.3 µM (active).

As to `N#CC(Br)Br`, the result was inactive.

`Nc1ccc(Oc2ccc(N)cc2)cc1`: the result was inactive.

As to `CC(C)COC(=O)c1ccccc1C(=O)OCC(C)C`, the call was inactive.

As to `[Cl-].[Cl-].[Hg+2]`, the AC50 was 50 µM (active).

As to `ClC1=C(Cl)C2(Cl)C3C(Cl)C=CC3C1(Cl)C2(Cl)Cl` (stereo not given), the result was inactive.

With `Cc1ccc([N+](=O)[O-])cc1`, the call was inactive.

Take `Oc1ccccc1Cl`: the compound was classed as inactive.

`ClC1=C(Cl)[C@]2(Cl)[C@H]3[C@H]([C@@H]4C=C[C@H]3C4)[C@@]1(Cl)C2(Cl)Cl`: the outcome was inactive.

Regarding `CCOC(=O)[C@]1(c2ccccc2)Oc2ccccc2[C@@H]1N`, the AC50 is 76.8 µM (active).

Turning to `CNC(=O)Oc1cccc2c1OC(C)(C)C2`, the AC50 is 50 µM (active).

Regarding `CCCCCCCCOC(=O)c1ccc(C(=O)OCCCCCCCC)c(C(=O)OCCCCCCCC)c1`, the result was inactive.

In the case of `c1ccc2c(c1)oc1ccccc12`, the result was inactive.

As to `Cc1cc(N=Nc2ccccc2C)ccc1N`, the AC50 is 7.67 µM (active).
